# ssDAF12 agonist – activates DAF-12 receptor from parasite S. stercoralis; AID 652126; HEK293 ssDAF-12/GRIP1 lit1-tk-luc reporter, luminescence; % of 3 µM dafachronic acid response; activation, % at 6.8 µM; actives 1% (n = 370,000);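 active = activation above the mean over all tested compounds plus 3 SD, cut at about 0.9% in these data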
# hcDAF12 agonist – H. contortus DAF-12 activation, primary screen. HEK293 hcDAF-12 lit1-tk-luc reporter, luminescence; 0% DMSO, 100% Δ7-dafachronic acid. activation, % at 6.8 µM. actives 1.4% (n = 370,000). AID 652067;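 active = activation above the mean of all tested compounds plus 3 SD, cut at about 5.5% in these data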
# AHR act – activators of human aryl hydrocarbon receptor; AID 2796; AHR-responsive luciferase reporter cells, luminescence; actives 2.5% (n = 320,000); activation, % at 5 µM; in the data active = activation above about 47%
# hgDAF-12 ag – hgDAF-12 agonism, primary luciferase screen. actives 1.8% (n = 370,000). HEK293 GAL4-hgDAF12 UAS-luciferase reporter, agonist luminescence; normalized to butyrate control. activation, % at 6.8 µM;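 active = activation above a cutoff set at the mean of all screened compounds plus 3 SD, cut at about 10% in these data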
# DAX1 inh-1 – inhibitors of human orphan nuclear receptor DAX1 (NR0B1); HEK293 Gal4-DAX1 luciferase reporter, luminescence; inhibition, % at 6.75 µM; actives 0.99% (n = 340,000); AID 504766;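 active = inhibition above the mean over all tested compounds plus 3 SD, cut at about 4.2% in these data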;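 note: inhibition shows as a rise in luminescence from relieved DAX1 repression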
# Target sequence (P51843 207-470 limits assumed): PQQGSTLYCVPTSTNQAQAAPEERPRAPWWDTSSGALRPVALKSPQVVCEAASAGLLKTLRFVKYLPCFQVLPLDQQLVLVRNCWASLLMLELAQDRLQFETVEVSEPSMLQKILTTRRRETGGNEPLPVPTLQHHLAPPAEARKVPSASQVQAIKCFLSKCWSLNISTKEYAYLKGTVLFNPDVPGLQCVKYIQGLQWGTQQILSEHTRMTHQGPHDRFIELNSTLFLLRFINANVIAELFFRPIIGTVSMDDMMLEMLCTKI
# DAX1 inh-2 – inhibitors of DAX1 repression of SF-1 activated StAR promoter | AID 652010 | actives 1.1% (n = 370,000) | HEK293T StAR-luciferase reporter, SF-1/DAX-1 repression relief | inhibition, % at 6.8 µM;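 active = inhibition above the mean over all tested compounds plus 3 SD, cut at about 3.6% in these data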;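 note: higher inhibition means more luminescence from relief of DAX-1 repression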
# Hits are given with their value; i = inactive; nt = no result given; ! = not confirmed by another sample. An excerpt weighted towards active compounds, which were near 5.7% of everything screened.
SMILES,ssDAF12 agonist,hcDAF12 agonist,AHR act,hgDAF-12 ag,DAX1 inh-1,DAX1 inh-2
COc1ccc(N2C(=O)[C@@H]3[C@H](C2=O)[C@H]2c4ccccc4C=CN2[C@@H]3C(=O)Nc2ccccc2)cc1,i,6.1,55.5,i,i,i
CC1(C)CC(=O)C=C(Nc2ccc(Cl)cc2)C1,i,i,i,i,i,i
Cn1c(SCc2cccc(F)c2)nnc1-c1ccccn1,i,i,i,i,5.2,i
CC1=NN(C(=O)c2c(Br)cnn2C)C(O)(C(F)(F)F)C1 (centres undefined),i,i,i,i,i,i
C=CCNC(=S)Nc1sc2c(c1C(N)=O)CCCC2,i,i,58,i,nt,i
C[C@@H]1CN([C@@H](C)CO)C(=O)c2cc(N(C)C)ccc2O[C@@H](C)CCCCO[C@@H]1CN(C)S(=O)(=O)c1cccs1,i,i,nt,i,i,i
CCOC(=O)N/N=C(\C)c1cccs1,i,i,i,i,i,i
CC(=O)Nc1ccc(S(=O)(=O)Nc2cccc(-c3nc4cc(C)ccc4o3)c2)cc1,i,i,i,i,i,i
COc1ccc2[nH]c3c(c2c1)CCN[C@]31C(=O)N(c2ccccc2)c2ccccc21,i,i,nt,i,nt,i
Cc1nc2cc(-c3sccc3-n3cccc3)nn2c(C)c1C,i,i,69,i,i,i
COc1cccc(-c2cc3c(-n4cccc4)ncnc3o2)c1,i,i,56.0,i,i,i
Cc1c(=O)n(OCc2ccc(Cl)cc2)c2ccccc2[n+]1[O-],i,i,59,i,i,i
O=C(C1=NN[C@@H]2C(=O)N(c3cccc(C(F)(F)F)c3)C(=O)[C@H]12)c1ccc2ccccc2n1,i,i,i,i,i,i
CC1CC(O)C(C)CN1 (centres undefined),i,i,nt,i,5.4,i
O=C(Nc1ccc(Cl)cc1)c1csc([C@@H]2C[C@H](O)[C@@H](CO)O2)n1,i,i,nt,i,nt,i
Cc1c(Cl)cccc1NC(=S)N=Nc1c(O)n(CN2CCOCC2)c2ccccc12,nt,nt,53,nt,i,nt
Cc1nc(SCC(=O)c2cc3ccccc3oc2=O)c(C#N)c(C)c1C(=O)Nc1ccccc1,1.1,i,nt,i,nt,i
Cc1sc(NC(=O)Cc2ccc3c(c2)OCO3)nc1-c1ccc2c(c1)CCN2C(=O)c1cccc(F)c1,i,i,73,i,i,i
O=C(CN1CCN(S(=O)(=O)c2ccc(Cl)cc2)CC1)NC1CCCC1,i,i,i,i,i,3.8
Nc1ccc(C(=O)O)c(O)c1,i,i,i,10.6!,i,i
CC(=O)N/C(=C\c1ccccc1)C(=O)OCC(=O)Nc1cc(S(=O)(=O)N(C)C)ccc1Cl,i,i,nt,i,i,i
CN(C)c1ccc(/C=N\Nc2ccccn2)cc1,i,i,i,i,6.2,i
O=C(N/N=C/C=C\c1ccccc1[N+](=O)[O-])c1cc(-c2ccc3ccccc3c2)n[nH]1,i,i,nt,i,i,i
O=C1[C@H](Cc2ccccc2)NCC=CC[C@H](c2ccc(Cl)cc2)N1Cc1ccccc1,i,i,nt,i,i,i
O=C(Nc1ccc2c(c1)Cc1ccccc1-2)c1ccc(Br)o1,i,i,i,i,i,i
SMILES,ssDAF12 agonist,hcDAF12 agonist,AHR act,hgDAF-12 ag,DAX1 inh-1,DAX1 inh-2
CC12CCC(=O)C=C1CCCC2=O (centres undefined),i,i,nt,i,i,i
CCOc1ccc(NC(=O)CN2CCN(c3ccc(F)cc3)CC2)cc1S(=O)(=O)N1CCCC1,1.0,i,nt,i,i,i
CC[C@]12c3[nH]c4ccccc4c3CCN1C(=O)C(CC(=O)NCC13CC4CC(CC(C4)C1)C3)C[C@@H]2C(=O)N1CCN(C(=O)C2CC2)CC1 (some centres undefined),i,i,i,i,i,i
O=C(NC(=S)N1CCCCC1CO)c1cccs1 (centres undefined),i,i,i,i,6.5,i
CCOC(=O)CSc1nnc(Cn2c(=O)sc3ccccc32)n1C,i,i,i,i,5.8,i
CCN(CC)C(=O)c1cc(-c2ccc3c(c2)OCO3)on1,i,i,73.0,i,i,i
CSc1nsc(SCC(=O)Nc2ccccc2C(=O)O)n1,1.1,i,i,i,i,i
CCOc1ccccc1-c1nnc(SCC(=O)NC2CC2)n1CC,1.1,i,i,i,i,i
Cc1cc(/C=C(\C#N)C(=O)NC2CC2)c(C)[nH]1,i,i,58,12,i,i
O=C(Nc1ccc(Cl)cc1Cl)NC1CCCC1,i,i,53,i,i,i
CCC(CC)c1nnc(NC(=O)c2ccc3c(c2)OCO3)s1,i,i,64,i,i,i
COc1ccc(C2N(c3ccc(C)cc3)CCN2c2ccc(C)cc2)cc1O,i,i,i,i,4.9,i
Cn1nccc1C(=O)Oc1cccc(/C=N/NC(=O)c2ccccc2O)c1,i,i,69.5,i,i,i
O=C(OCC(=O)c1c[nH]c2ccccc12)c1cccc([N+](=O)[O-])c1,1.8,i,i,i,i,i
CCN(CC)S(=O)(=O)c1ccc2[nH]c(=O)cc(C(=O)Nc3ccc(C)cc3)c2c1,i,i,i,i,i,i
COc1ccc(C2Nc3ccccc3C(=O)N2NC(C)=O)cc1OC (centres undefined),i,i,i,i,i,i
O=c1cc(COc2ncnc3ccccc23)nc2sccn12,i,i,i,i,i,i
O=C(COC(=O)c1c[nH]c2ccccc12)NCc1ccccc1,i,i,nt,i,4.7,i
CC(O)(c1ccccc1)c1nc(-c2ccc3c(c2)OCO3)cs1 (centres undefined),i,i,nt,i,nt,i
COc1ccccc1N1CCN(C(=O)c2cc(C(C)(C)C)oc2C)CC1,i,i,i,i,i,i
N#C/C(=C(/O)CCl)c1nc2c(s1)CCc1ccccc1-2,i,i,67.2,i,i,i
NC(=O)c1cc(S(=O)(=O)NCc2cccc(Br)c2)cs1,i,i,i,i,i,i
C#CCN(C[C@H]1[C@H](OC(=O)NCC2CCCCC2)[C@H](OC(=O)NCC2CCCCC2)C[C@H]2C(=O)N(c3ccccc3)C(=O)[C@@H]12)S(=O)(=O)c1ccc(C)cc1,i,i,nt,i,i,i
COc1ccc(Cc2nc(-c3cccs3)no2)cc1,i,i,i,11,i,i
CC1CC(C)(C)CC(=O)C1C(=O)c1ccccc1 (centres undefined),i,i,i,i,i,i
SMILES,ssDAF12 agonist,hcDAF12 agonist,AHR act,hgDAF-12 ag,DAX1 inh-1,DAX1 inh-2
CC(C)C[C@H]1COc2ccc(Cl)cc2S(=O)(=O)N1C[C@H](NC(=O)OC(C)(C)C)C(C)C,i,i,nt,i,nt,i
CNCc1ccccc1OCC(=O)Nc1ccccc1OC,i,i,69.3,i,i,i
C[C@H](NC(=O)c1nc[nH]c1C(=O)N[C@@H](CCCCNC(=O)OC(C)(C)C)C(=O)OC(C)(C)C)C(=O)OC(C)(C)C,i,i,i,i,i,i
C/C(=N\NC(=O)c1ccccn1)c1ccc(Cl)cc1,i,i,i,i,nt,i
COc1cccc(C#Cc2c(CO)[nH]c3ccccc23)c1,i,6.2,i,i,i,i
C=CCn1c(=N)n(CC(=O)c2ccc(Cl)cc2)c2ccccc21,i,i,78.8,i,i,i

# Screening data (PubChem BioAssay)
